Data: the supplement of paper PMC4954754
± gives the uncertainty stated by the source.

Columns and labels:
HEK293T-Rex XBP1-RLuc = assay: XBP1-RLuc splicing reporter activation, triplicate, relative to 500 nM thapsigargin (% of thapsigargin); higher = stronger IRE1/XBP1s reporter activation; settings: 6.8 µM; 18 h; screen: confirmation
Method: (§1)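 HEK293T-Rex cells stably expressing the ERSE-firefly luciferase (BiP promoter, ATF6-preferring) or XBP1-splicing Renilla luciferase (IRE1/XBP1s) reporter, 1536-well plates, compound at 6.8 µM for 18 hr at 37 °C; luminescence read […] and expressed as % activation = 100*(compound - median DMSO)/(median 500 nM thapsigargin - median DMSO). Primary screen was single-pass; confirmation screen in triplicate (mean ± SD).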

HEK293T-Rex ERSE-FLuc = assay: ERSE-FLuc reporter activation, triplicate confirmation, relative to 500 nM thapsigargin (% of thapsigargin); higher = stronger ATF6/ERSE reporter activation; settings: 6.8 µM; 18 h; screen: confirmation
Method: as §1

Row | Compound | XBP1-RLuc splicing reporter activation (HEK293T-Rex XBP1-RLuc) | ERSE-FLuc reporter activation (HEK293T-Rex ERSE-FLuc)
1 | COc1ccccc1/C=N/Nc1nc(-c2ccccc2)cc(=O)[nH]1 | 7.58 ± 1.9 | 25.2 ± 1.8
2 | C/C(=N\NC(=O)c1n[nH]c2c1CCCC2)c1ccc2ccccc2c1 | 1.43 ± 0.96 | 30.7 ± 2.6
3 | CCOC(=O)c1sc(NC(=O)c2cccc3ccccc23)nc1C | 2.85 ± 0.37 | 27.3 ± 2.2
4 | CCOc1ccc(/C=C(\C#N)c2[nH]nc(N)c2C#N)cc1OCC | 7.63 ± 1 | 26.7 ± 5.5
5 | CC(C)c1ccc(NC(=O)/C=C/c2ccco2)cc1 | 4 ± 0.68 | 26.6 ± 5.9
6 | Cc1ccc2c(N)c(C(=O)c3ccc4c(c3)OCO4)sc2n1 | 5.3 ± 0.72 | 35.9 ± 4.3
7 | Cc1ccc(O)c(NC(=O)c2cc(-c3cccs3)on2)c1 | 22.7 ± 1.2 | 106 ± 4
8 | Cc1ccc(C)c(/C=N/Nc2nncc3ccccc23)c1 | 5.57 ± 0.69 | 29.7 ± 1.9
9 | CCCCCCc1ccc(-c2ncc(N)cn2)cc1 | 12.9 ± 0.42 | 33.2 ± 4.7
10 | Oc1ccc(-c2csc(-c3ccccc3)n2)cc1O | 31.3 ± 3.1 | 61.5 ± 5.1
11 | N#Cc1c(NC(=O)c2ccc3ncsc3c2)sc2c1CCC2 | 1.45 ± 1.6 | 32.1 ± 2.5
12 | COc1c(O)cc2oc(-c3ccc(O)c(O)c3)cc(=O)c2c1O | 53.7 ± 3.8 | 133 ± 21
13 | N#Cc1c(NC(=O)c2ccc(Br)cc2)sc2c1CCCC2 | 1.92 ± 0.76 | 27.3 ± 5.2
14 | N#Cc1c(NC(=O)c2ccc3c(c2)OCO3)sc2c1CCCC2 | 2.57 ± 0.57 | 28.7 ± 6.8
15 | O=C(/C=C/c1ccco1)Nc1ccccn1 | 0.777 ± 0.52 | 27.7 ± 4.8
16 | COc1ccc(-n2nnnc2SCC(N)=O)c(OC)c1 | 13.9 ± 1.2 | 34.5 ± 5.7
17 | COc1ccc(N(C(=O)c2ccccc2)S(=O)(=O)c2cc(OC)ccc2OC)cc1 | 59.2 ± 7.4 | 103 ± 9.2
18 | Oc1ccc(/C=N/Nc2cccc(Cl)n2)c(O)c1 | 10.9 ± 0.95 | 31 ± 7.1
19 | CCOc1cccc(/C=C2\NC(=S)N(C)C2=O)c1O | -2.09 ± 0.54 | 26.2 ± 29
20 | COc1ccc(/C=C2\SC(=O)NC2=Nc2ccc(C)cc2)c(OC)c1 | 6.33 ± 0.42 | 26.8 ± 1.3
21 | OCCNc1nc(Nc2ccc(Cl)c(Cl)c2)nc2ccccc12 | 42.7 ± 1.8 | 87.6 ± 9.4
22 | Nc1ccccc1NC(=O)c1ccc(Cl)cc1 | 10 ± 0.7 | 33.6 ± 4.6
23 | O=C(Nc1ccc(O)cc1)c1ccc2ccccc2c1 | 6.41 ± 0.68 | 28.3 ± 11
24 | Cc1ccc(O)c(NC(=O)c2cc(-c3cccnc3)on2)c1 | 19.8 ± 0.85 | 70 ± 3.2
25 | COc1ccc(/C=C/c2nc3cc([N+](=O)[O-])ccc3s2)cc1O | 4.47 ± 0.66 | 25.5 ± 3.9

Row | Compound | XBP1-RLuc splicing reporter activation (HEK293T-Rex XBP1-RLuc) | ERSE-FLuc reporter activation (HEK293T-Rex ERSE-FLuc)
26 | O=C(N/N=C/c1cccc(Cl)c1Cl)c1ccccc1O | 6.36 ± 0.63 | 25.3 ± 1.4
27 | CCN(CC)c1ccc2cc(-c3nc4ccccc4n3C)c(=O)oc2c1 | 9.31 ± 0.79 | 34.2 ± 4.2
28 | COc1ccc(CCNC(=O)c2cccc(-c3ccc(N4CCOCC4)nc3)c2)cc1 | 1.79 ± 0.38 | 48.7 ± 4.2
29 | Cc1ccc2nc(/C(C#N)=C\c3cc(Cl)cc4c3OCOC4)[nH]c2c1 | 12.1 ± 2.3 | 51.3 ± 9.8
30 | CC(=O)Oc1ccc(C(=O)OCc2ccc(Cl)cc2)cc1OC(C)=O | 12.3 ± 2.2 | 35.9 ± 4.4
31 | COc1ccccc1-c1nnc(Nc2nc3c(OC)cccc3s2)o1 | 10.2 ± 1 | 51 ± 10
32 | Cc1ccc(O)c(-c2cc(C(F)(F)C(F)F)no2)c1 | 13.8 ± 1.5 | 37.1 ± 3.1
33 | Cc1cc(C)nc(/N=C(\N)Nc2ccc(OCc3ccc(Cl)cc3)cc2)n1 | 81.2 ± 5.9 | 59.7 ± 14
34 | COc1cc(/C=C/c2ccc(O)c(OC)c2)ccc1O | 31.8 ± 2.2 | 35.9 ± 9.1
35 | CS(=O)(=O)c1ncc(Cl)c(C(=O)C(C#N)c2nc3ccccc3s2)n1 (stereo unspecified) | 19.5 ± 4.9 | 42.3 ± 12
36 | Nc1ccc2nc(-c3ccc(Cl)cc3)[nH]c2c1 | 8.9 ± 0.25 | 33.6 ± 2.4
37 | COc1cccc(/C=N\NC(=O)c2n[nH]c3c2CCC3)c1 | 2.25 ± 1 | 26.1 ± 2.5
38 | N#Cc1c(NC(=O)c2cnccn2)sc2c1CCCC2 | 2.98 ± 3.5 | 40.2 ± 22
39 | Cc1cccc2c1[nH]c1nc(N/N=C\c3c[nH]c4ccccc34)nnc12 | 21.8 ± 1.6 | 60.4 ± 14
40 | Cc1ccc(O)c(N=CC2=C(O)c3ccccc3C2=O)c1 | 24.1 ± 1.3 | 78.8 ± 6.2
41 | Cc1ccc(O)c(N/C=C/C(=O)c2cccs2)c1 | 4.09 ± 1.2 | 62.1 ± 12
42 | O=C(N/N=C/c1cccc(O)c1O)c1ccccc1I | 11.2 ± 0.69 | 25.6 ± 5.4
43 | Cc1ccc(O)c(NC(=O)CSc2n[nH]c(C)c2[N+](=O)[O-])c1 | 16.6 ± 2.4 | 52.5 ± 14
44 | CC(=O)c1cccc(Nc2nc(-c3ccc(O)c(O)c3)cs2)c1 | 21.8 ± 1.3 | 31.6 ± 5.1
45 | COc1ccc(Nc2nccn3c(-c4ccsc4)cnc23)cn1 | 3.91 ± 0.5 | 38.1 ± 6.9
46 | COc1cc2ccccc2cc1C(=O)N/N=C/c1cccs1 | 3.81 ± 0.66 | 25.7 ± 4.6
47 | Nc1cn(-c2ccccc2)nc1-c1cccs1 | 50.6 ± 2.8 | 28.6 ± 6.5
48 | CCOc1cc(/C=C2/NC(=O)N(c3cccc(Cl)c3)C2=O)ccc1O | 22.9 ± 1.5 | 30.5 ± 9.3
49 | Fc1ccc(-c2nnc3ccc(N4CCN(c5ccccn5)CC4)nn23)cc1 | 38.3 ± 2.6 | 34.3 ± 3.5
50 | C/C(=N\NC(=O)c1n[nH]c2c1CCCC2)c1ccc(Br)cc1 | 2.87 ± 0.99 | 27.2 ± 1.9

Row | Compound | XBP1-RLuc splicing reporter activation (HEK293T-Rex XBP1-RLuc) | ERSE-FLuc reporter activation (HEK293T-Rex ERSE-FLuc)
51 | Cn1c(-c2cccc(Cl)c2)cnc1NC(=O)c1ccccc1 | 2.86 ± 0.72 | 25.6 ± 3.7
52 | CN(C)c1ccc(C(=NO)c2ccc(N(C)C)cc2)cc1 | 6.61 ± 1.1 | 28 ± 6.5
53 | O=C(N/N=C/c1ccc2c(c1)OCO2)c1cccc(F)c1 | 1.67 ± 0.99 | 27.1 ± 2.4
54 | COc1ccc2[nH]c3c(N4CCCCC4)ncnc3c2c1 | 4.28 ± 0.66 | 28.3 ± 2.6
55 | Cc1ccc(O)c(NC(=O)c2cc(C3CC3)on2)c1 | 13.9 ± 2.1 | 59.4 ± 7.7
56 | C=CCNC(=O)c1cc(-c2ccc(F)cc2)on1 | 1.92 ± 2.1 | 25.1 ± 4.7
57 | CC(C)CC(c1nnnn1C1CCCC1)N1CCN(C(=O)c2ccco2)CC1 (stereo unspecified) | 10.6 ± 2.2 | 29.5 ± 1
58 | COc1ccc(-c2cc(C(=O)Nc3cc(C)ccc3O)on2)cc1OC | 10.9 ± 1.2 | 33.8 ± 1.9
59 | COc1ccc2oc(=Nc3cc(F)ccc3F)c(C(N)=O)cc2c1 | 4.22 ± 1 | 25.3 ± 4.6
60 | COCCNC(=O)c1cc(-c2cccs2)on1 | 6.38 ± 1.2 | 27.4 ± 2.4
61 | CC(=O)Oc1cc(N2CCOCC2)c(OC(C)=O)c2c1C(=O)c1ccccc1C2=O | 8.79 ± 2 | 45 ± 8
62 | Cc1ccc(O)c(NC(=O)CN(C)S(=O)(=O)c2ccc(Cl)cc2)c1 | 15.1 ± 3.3 | 29.8 ± 0.59
63 | CCC(=O)N(Cc1cc2cc(C)ccc2n2nnnc12)C1CCCC1 | 4.74 ± 0.41 | 33.5 ± 2.4
64 | O=C(N/N=C\C(Cl)=C\c1ccccc1)c1n[nH]c2c1CCCC2 | 6.87 ± 1.5 | 33.3 ± 7.3
65 | N#CC1=C(N)Oc2c(ccc3ccccc23)C1c1ccsc1 (stereo unspecified) | 9.04 ± 1.1 | 25.8 ± 2.7
66 | O=C(Nc1ccc(Cl)cn1)c1ccc(Cl)cc1Cl | 0.717 ± 0.56 | 27.1 ± 2.4
67 | COC(=O)c1ccc(C(=O)Nc2ccccc2N)cc1 | 9.29 ± 0.17 | 32.9 ± 4.2
68 | Cc1ccc(NC(=O)/C=C/c2ccco2)nc1 | 5.22 ± 0.94 | 27.9 ± 7.1
69 | Cc1nc(-c2ccc(C(=O)Nc3ccc(O)cc3)cc2)cs1 | 19.3 ± 0.19 | 31.8 ± 7.4
70 | O=C(NCCc1ccc(O)cc1)c1ccc2nc(-c3csc4ccccc34)sc2c1 | 18.8 ± 1.8 | 103 ± 23
71 | O=C(/C=C/c1ccccc1)Nc1ccc(Cl)cn1 | 1.96 ± 0.26 | 27.9 ± 6.3
72 | O=C(N/N=C/c1ccc(Cl)cc1)c1n[nH]c2c1CCCC2 | 3.79 ± 8.1 | 42 ± 8.6
73 | Nc1ccc2nc(/C=C/c3ccco3)[nH]c2c1 | 17.8 ± 0.14 | 40.9 ± 9.5
